# Experimental data reported in the supplement of paper PMC4466140.
# What was measured:
# Test in all cases: SPOT peptide array binding signal intensity (averaged, normalized) (arbitrary units (background-subtracted, floor 0; scale differs between SH3 domains)); higher = stronger binding of the SH3 domain to the peptide
# AgAbp1 = biological target: AgAbp1
# Summary of the method: (§1)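 Spot intensities were captured after detection with anti-GST antibody, an HRP-linked anti-mouse secondary and luminol, and quantified with Genespotter. The probes were GST-fused SH3 domains from four yeast species, produced in E. coli BL21(DE3), purified on glutathione Sepharose and incubated at 10 μg/ml overnight at 4°C on cellulose-bound synthetic 15-mer peptides with cysteines replaced by serines. Binding signal is the normalized, background-subtracted spot intensity averaged over replicates, and its arbitrary units differ between domains.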
# AgBbc1 = biological target: AgBbc1
# Summary of the method: as §1
# AgBem1-D1 = biological target: AgBem1-D1
# Summary of the method: as §1
# AgBzz1-D1 = biological target: AgBzz1-D1
# Summary of the method: as §1
# AgBzz1-D2 = biological target: AgBzz1-D2
# Summary of the method: as §1
# AgCyk3 = biological target: AgCyk3
# Summary of the method: as §1
# AgFus1 = biological target: AgFus1
# Summary of the method: as §1
# AgHof1 = biological target: AgHof1
# Summary of the method: as §1
# AgHse1 = biological target: AgHse1
# Summary of the method: as §1
# AgLsb1 = biological target: AgLsb1
# Summary of the method: as §1
# AgLsb4 = biological target: AgLsb4
# Summary of the method: as §1
# AgMyo5 = biological target: AgMyo5
# Summary of the method: as §1
# AgNbp2 = biological target: AgNbp2
# Summary of the method: as §1
# AgRvs167 = biological target: AgRvs167
# Summary of the method: as §1
# AgSho1 = biological target: AgSho1
# Summary of the method: as §1
# AgSla1-D1-D2 = biological target: AgSla1-D1-D2
# Summary of the method: as §1
# AgSla1-D3 = biological target: AgSla1-D3
# Summary of the method: as §1
# CaAbp1-D1 = biological target: CaAbp1-D1
# Summary of the method: as §1
# CaAbp1-D2 = biological target: CaAbp1-D2
# Summary of the method: as §1
# CaBbc1 = biological target: CaBbc1
# Summary of the method: as §1
# CaBem1-D1 = biological target: CaBem1-D1
# Summary of the method: as §1
# CaBzz1-D1 = biological target: CaBzz1-D1
# Summary of the method: as §1
# CaBzz1-D2 = biological target: CaBzz1-D2
# Summary of the method: as §1
# CaCyk3 = biological target: CaCyk3
# Summary of the method: as §1
# CaFus1 = biological target: CaFus1
# Summary of the method: as §1
# CaHof1 = biological target: CaHof1
# Summary of the method: as §1
# CaHse1 = biological target: CaHse1
# Summary of the method: as §1
# CaLsb1 = biological target: CaLsb1
# Summary of the method: as §1
# CaLsb4 = biological target: CaLsb4
# Summary of the method: as §1
# CaMyo5 = biological target: CaMyo5
# Summary of the method: as §1
# CaNbp2 = biological target: CaNbp2
# Summary of the method: as §1
# CaRvs167 = biological target: CaRvs167
# Summary of the method: as §1
# CaRvs167-3 = biological target: CaRvs167-3
# Summary of the method: as §1
# CaSho1 = biological target: CaSho1
# Summary of the method: as §1
# CaSla1-D1-D2 = biological target: CaSla1-D1-D2
# Summary of the method: as §1
# CaSla1-D3 = biological target: CaSla1-D3
# Summary of the method: as §1
# ScAbp1 = biological target: ScAbp1
# Summary of the method: as §1
# ScBbc1 = biological target: ScBbc1
# Summary of the method: as §1
# ScBem1-D1 = biological target: ScBem1-D1
# Summary of the method: as §1
# ScBzz1-D1 = biological target: ScBzz1-D1
# Summary of the method: as §1
# ScBzz1-D2 = biological target: ScBzz1-D2
# Summary of the method: as §1
# ScCyk3 = biological target: ScCyk3
# Summary of the method: as §1
# ScFus1 = biological target: ScFus1
# Summary of the method: as §1
# ScHof1 = biological target: ScHof1
# Summary of the method: as §1
# ScHse1 = biological target: ScHse1
# Summary of the method: as §1
# ScLsb1 = biological target: ScLsb1
# Summary of the method: as §1
# ScLsb2 = biological target: ScLsb2
# Summary of the method: as §1
# ScLsb3 = biological target: ScLsb3
# Summary of the method: as §1
# ScLsb4 = biological target: ScLsb4
# Summary of the method: as §1
# ScMyo3 = biological target: ScMyo3
# Summary of the method: as §1
# ScMyo5 = biological target: ScMyo5
# Summary of the method: as §1
# ScNbp2 = biological target: ScNbp2
# Summary of the method: as §1
# ScPex13 = biological target: ScPex13
# Summary of the method: as §1
# ScRvs167 = biological target: ScRvs167
# Summary of the method: as §1
# ScSho1 = biological target: ScSho1
# Summary of the method: as §1
# ScSla1-D1-D2 = biological target: ScSla1-D1-D2
# Summary of the method: as §1
# ScSla1-D3 = biological target: ScSla1-D3
# Summary of the method: as §1
# SpAbp1-D1 = biological target: SpAbp1-D1
# Summary of the method: as §1
# SpBbc1 = biological target: SpBbc1
# Summary of the method: as §1
# SpBzz1-D1 = biological target: SpBzz1-D1
# Summary of the method: as §1
# SpBzz1-D2 = biological target: SpBzz1-D2
# Summary of the method: as §1
# SpCyk3 = biological target: SpCyk3
# Summary of the method: as §1
# SpHof1 = biological target: SpHof1
# Summary of the method: as §1
# SpHof1-2 = biological target: SpHof1-2
# Summary of the method: as §1
# SpHof1-3 = biological target: SpHof1-3
# Summary of the method: as §1
# SpHse1 = biological target: SpHse1
# Summary of the method: as §1
# SpLsb1 = biological target: SpLsb1
# Summary of the method: as §1
# SpLsb4 = biological target: SpLsb4
# Summary of the method: as §1
# SpMyo1 = biological target: SpMyo1
# Summary of the method: as §1
# SpNbp2 = biological target: SpNbp2
# Summary of the method: as §1
# SpPex13 = biological target: SpPex13
# Summary of the method: as §1
# SpRvs167 = biological target: SpRvs167
# Summary of the method: as §1
# SpSla1-D1-D2 = biological target: SpSla1-D1-D2
# Summary of the method: as §1
# SpSla1-D3 = biological target: SpSla1-D3
# Summary of the method: as §1
binder,measurement,setting,value
NFFRKKLGIPRKLKR,SPOT peptide array binding signal intensity,AgAbp1,227
same,SPOT peptide array binding signal intensity,AgBbc1,12
same,SPOT peptide array binding signal intensity,AgBem1-D1,94
same,SPOT peptide array binding signal intensity,AgBzz1-D1,20
same,SPOT peptide array binding signal intensity,AgBzz1-D2,45
same,SPOT peptide array binding signal intensity,AgCyk3,1.5
same,SPOT peptide array binding signal intensity,AgFus1,142
same,SPOT peptide array binding signal intensity,AgHof1,13.2
same,SPOT peptide array binding signal intensity,AgHse1,1980
same,SPOT peptide array binding signal intensity,AgLsb1,3.5
same,SPOT peptide array binding signal intensity,AgLsb4,99
same,SPOT peptide array binding signal intensity,AgMyo5,2
same,SPOT peptide array binding signal intensity,AgNbp2,44
same,SPOT peptide array binding signal intensity,AgRvs167,5.33
same,SPOT peptide array binding signal intensity,AgSho1,73
same,SPOT peptide array binding signal intensity,AgSla1-D1-D2,368
same,SPOT peptide array binding signal intensity,AgSla1-D3,1.5
same,SPOT peptide array binding signal intensity,CaAbp1-D1,1000
same,SPOT peptide array binding signal intensity,CaAbp1-D2,1180
same,SPOT peptide array binding signal intensity,CaBbc1,31.5
same,SPOT peptide array binding signal intensity,CaBem1-D1,4
same,SPOT peptide array binding signal intensity,CaBzz1-D1,47.5
same,SPOT peptide array binding signal intensity,CaBzz1-D2,26
same,SPOT peptide array binding signal intensity,CaCyk3,≤ 0
same,SPOT peptide array binding signal intensity,CaFus1,729
same,SPOT peptide array binding signal intensity,CaHof1,0.5
same,SPOT peptide array binding signal intensity,CaHse1,37.2
same,SPOT peptide array binding signal intensity,CaLsb1,1
same,SPOT peptide array binding signal intensity,CaLsb4,≤ 0
same,SPOT peptide array binding signal intensity,CaMyo5,0.75
KRRAPPPVPKKPSSR,SPOT peptide array binding signal intensity,AgAbp1,5310
same,SPOT peptide array binding signal intensity,AgBbc1,1320
same,SPOT peptide array binding signal intensity,AgBem1-D1,274
same,SPOT peptide array binding signal intensity,AgBzz1-D1,2790
same,SPOT peptide array binding signal intensity,AgBzz1-D2,1090
same,SPOT peptide array binding signal intensity,AgCyk3,4
same,SPOT peptide array binding signal intensity,AgFus1,42.5
same,SPOT peptide array binding signal intensity,AgHof1,358
same,SPOT peptide array binding signal intensity,AgHse1,332
same,SPOT peptide array binding signal intensity,AgLsb1,650
same,SPOT peptide array binding signal intensity,AgLsb4,374
same,SPOT peptide array binding signal intensity,AgMyo5,37
same,SPOT peptide array binding signal intensity,AgNbp2,6190
same,SPOT peptide array binding signal intensity,AgRvs167,106
same,SPOT peptide array binding signal intensity,AgSho1,886
same,SPOT peptide array binding signal intensity,AgSla1-D1-D2,107
same,SPOT peptide array binding signal intensity,AgSla1-D3,1230
same,SPOT peptide array binding signal intensity,CaAbp1-D1,5770
same,SPOT peptide array binding signal intensity,CaAbp1-D2,7000
same,SPOT peptide array binding signal intensity,CaBbc1,2030
same,SPOT peptide array binding signal intensity,CaBem1-D1,95
same,SPOT peptide array binding signal intensity,CaBzz1-D1,7240
same,SPOT peptide array binding signal intensity,CaBzz1-D2,4490
same,SPOT peptide array binding signal intensity,CaCyk3,458
same,SPOT peptide array binding signal intensity,CaFus1,308
same,SPOT peptide array binding signal intensity,CaHof1,0.75
same,SPOT peptide array binding signal intensity,CaHse1,1600
same,SPOT peptide array binding signal intensity,CaLsb1,≤ 0
same,SPOT peptide array binding signal intensity,CaLsb4,2400
same,SPOT peptide array binding signal intensity,CaMyo5,4.75
same,SPOT peptide array binding signal intensity,CaNbp2,2600
same,SPOT peptide array binding signal intensity,CaRvs167,130
same,SPOT peptide array binding signal intensity,CaRvs167-3,21.8
same,SPOT peptide array binding signal intensity,CaSho1,269
same,SPOT peptide array binding signal intensity,CaSla1-D1-D2,3450
same,SPOT peptide array binding signal intensity,CaSla1-D3,1040
same,SPOT peptide array binding signal intensity,ScAbp1,3030
same,SPOT peptide array binding signal intensity,ScBbc1,669
same,SPOT peptide array binding signal intensity,ScBem1-D1,29
same,SPOT peptide array binding signal intensity,ScBzz1-D1,2330
same,SPOT peptide array binding signal intensity,ScBzz1-D2,82.5
same,SPOT peptide array binding signal intensity,ScCyk3,13
same,SPOT peptide array binding signal intensity,ScFus1,45.5
same,SPOT peptide array binding signal intensity,ScHof1,0.5
same,SPOT peptide array binding signal intensity,ScHse1,448
same,SPOT peptide array binding signal intensity,ScLsb1,517
same,SPOT peptide array binding signal intensity,ScLsb2,684
same,SPOT peptide array binding signal intensity,ScLsb3,4730
same,SPOT peptide array binding signal intensity,ScLsb4,105
same,SPOT peptide array binding signal intensity,ScMyo3,439
same,SPOT peptide array binding signal intensity,ScMyo5,380
same,SPOT peptide array binding signal intensity,ScNbp2,6200
same,SPOT peptide array binding signal intensity,ScPex13,512
same,SPOT peptide array binding signal intensity,ScRvs167,1260
same,SPOT peptide array binding signal intensity,ScSho1,3480
same,SPOT peptide array binding signal intensity,ScSla1-D1-D2,4950
same,SPOT peptide array binding signal intensity,ScSla1-D3,1400
same,SPOT peptide array binding signal intensity,SpAbp1-D1,6350
same,SPOT peptide array binding signal intensity,SpBbc1,192
same,SPOT peptide array binding signal intensity,SpBzz1-D1,1370
same,SPOT peptide array binding signal intensity,SpBzz1-D2,1470
same,SPOT peptide array binding signal intensity,SpCyk3,2.5
same,SPOT peptide array binding signal intensity,SpHof1,218
same,SPOT peptide array binding signal intensity,SpHof1-2,37.8
same,SPOT peptide array binding signal intensity,SpHof1-3,591
same,SPOT peptide array binding signal intensity,SpHse1,179
same,SPOT peptide array binding signal intensity,SpLsb1,1780
same,SPOT peptide array binding signal intensity,SpLsb4,2060
same,SPOT peptide array binding signal intensity,SpMyo1,416
same,SPOT peptide array binding signal intensity,SpNbp2,188
same,SPOT peptide array binding signal intensity,SpPex13,22
same,SPOT peptide array binding signal intensity,SpRvs167,1820
same,SPOT peptide array binding signal intensity,SpSla1-D1-D2,1660
same,SPOT peptide array binding signal intensity,SpSla1-D3,1.5
